Unmarked numbers belong to inactive results. Results filed as inconclusive are left out. Activity calls are given as the source filed them. Unless noted, the call rests on the fitted dose curve; in most records, active means well fitted curve in the direction sought with a large enough effect in the repeat runs; inconclusive means weak or mixed curves; inactive means no such curve, though single readings can be large; an effect the other way counts as inactive or inconclusive.

One assay addresses Aromatase (Homo sapiens) (UniProt P11511). The assay is described as follows: qHTS assay to identify aromatase inhibitors (AID 743083). Further: nearly all actives have a fitted effect of over 55% in size. Further: potency means the concentration at half of the fitted maximal effect. On activity, negative = inhibition: series mostly up to about 70 µM.
The target in assay [1] is Aryl hydrocarbon receptor (Homo sapiens) (UniProt P35869). Nature of the assay: qHTS assay to identify small molecule that activate the aryl hydrocarbon receptor (AhR) signaling pathway (AID 743085).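 Further: HG2L7.5c1 human HepG2 liver cells with stably integrated DRE-driven firefly reporter; series mostly up to about 70 µM; nearly all actives have a fitted effect of over 15% in size.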 In outline:
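Cell line HG2L7.5c1 (human hepatoma, 20× DRE-luc). Plated, 5 h 37C, compound/DMSO added, 24 h 37C. CellTiter-Fluor 30 min 37C → fluorescence; then ONE-Glo 30 min RT → luminescence.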

Assay [2] can be described thus: Caspase-3/7 induction in HepG2 cells by small molecules, qHTS assay (AID 1346978). Further: nearly all actives have a fitted effect of over 15% in size. In outline:
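Wild-type HepG2 cells, 2,000/well, settled 5 hr at 37 C and 5% CO2, then compound-treated for 17 hr; caspase-3/7 activity read by luminescent Caspase-Glo 3/7 after 30 min at room temperature.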

Assay [3] has as its target Acetylcholinesterase (Homo sapiens) (UniProt P22303). The assay is described as follows: Acetylcholinesterase (AChE) small molecule antagonists: colormetric cell-based qHTS assay (AID 1347395; calls by dose curve; further: nearly all actives have a fitted effect of over 30% in size; further: potency means the concentration at half of the fitted maximal effect). In outline: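 Colorimetric read-out: DTNB detects thiocholine released when cellular AChE in SH-SY5Y cells hydrolyses acetylthiocholine. Cells attached overnight, received compound for 30 min at 37 C, then substrate mix for 90 min at 37 C.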

The target is the same in assay [4]. Nature of the assay: Acetylcholinesterase (AChE) small molecule antagonists: enzyme-based qHTS assay (AID 1347397; calls by dose curve; further: nearly all actives have a fitted effect of over 55% in size; further: potency means the concentration at half of the fitted maximal effect). As to conditions: Potency: AChE enzyme activity inhibition; outcome: AChE enzyme activity inhibition. In a few lines: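 In this quantitative HTS, compounds from the Tox21 10K collection were preincubated 30 min at ambient temperature with recombinant human AChE dispensed at 50 mU/mL. Hydrolysis of acetylthiocholine was then followed for 10 min by DTNB colour development.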

For assay [5] the target is unchanged. Nature of the assay: Acetylcholinesterase (AChE) small molecule antagonists: fluorescence cell-based qHTS assay (AID 1347398; calls by dose curve; further: nearly all actives have a fitted effect of over 50% in size; further: potency means the concentration at half of the fitted maximal effect). As to conditions: Potency: AChE activity; outcome: AChE activity. In a few lines: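 Cells (SH-SY5Y) attached overnight, were dosed with compound or DMSO vehicle for 30 min at 37 C, and then incubated 40 min at room temperature with acetylthiocholine and Thiolite Green; green fluorescence indexed AChE activity.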

For assay [6] the target is unchanged. Nature of the assay: Acetylcholinesterase (AChE) small molecule antagonists: enzyme-based qHTS assay with human liver microsomes (AID 1347399; calls by dose curve; further: nearly all actives have a fitted effect of over 60% in size; further: potency means the concentration at half of the fitted maximal effect). The settings on record: Potency: qHTS inhibition; outcome: qHTS inhibition. In a few lines: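 Recombinant human AChE (50 mU/mL in the enzyme mix) and human liver microsomes (0.25 mg/mL final) were preincubated with compound and NADPH (0.25 mg/mL final) for 30 min at 37 C. Acetylthiocholine/DTNB was then added; thiocholine was read colorimetrically after 10 min at room temperature.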

The nature of assay [7]: qHTS assay to identify small molecule agonists of H2AX (AID 1224845; active means well fitted activation curve with a large enough effect in the signal ratio in the repeat runs, not every such curve was filed as active; the % refers to the signal ratio; further: potency means the concentration at half of the fitted maximal effect). In a few lines: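 Wild-type CHO-K1 cells, plated overnight, exposed 3hr at 37C to 15 concentrations (0.76% DMSO final). Lysed, then HTRF anti-pH2AX (S139) cryptate and anti-H2AX-d2 antibodies, 24 hr room temperature; 665/620 nm emission read.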
Assay [8] is described as follows: A CellTox Green Cytotoxicity Assay to monitor cytotoxicity in HEK293 cells - 0 hour (AID 1224869). Further: nearly all actives have a fitted effect of over 50% in size. In a few lines:
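Fluorescence from a DNA-binding dye excluded by viable cells was measured repeatedly in the same HEK293 wells (600 cells/well) during continuous compound exposure at 37 C. Each assay gives one read point: 0, 8, 16, 24, 32 or 40 h.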

A short description of assay [9]: A CellTox Green Cytotoxicity Assay to monitor cytotoxicity in HepG2 cells - 0 hour (AID 1224882). Further: nearly all actives have a fitted effect of over 35% in size. In outline:
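Real-time cytotoxicity: fluorescence of a cell-impermeant cyanine dye binding DNA of dead HepG2 cells, measured repeatedly (0–40 h) during compound exposure at 37 C. Cells seeded 600/well with reagent, dosed after 5 h.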

Assay [10] can be described thus: qHTS assay to identify small molecule antagonists of the estrogen receptor alpha (ER-alpha) signaling pathway using the BG1 cell line in the presence of 0.1 nM 17-beta-estradiol - cell viability counter screen (AID 1259241). Further: nearly all actives have a fitted effect of over 40% in size. In outline:
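VM7Luc4E2, 4,000 cells/well, phenol red-free medium + 10% charcoal-stripped FBS; 24 hr plating; cpd + 0.1 nM E2 final, 22 hr 37C/5% CO2; CellTiter-Fluor 30 min, fluorescence.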

The nature of assay [11]: qHTS assay to identify small molecule HDAC inhibitors (AID 1259364). Further: top concentration of the series differs between compounds; nearly all actives have a fitted effect of over 45% in size. In a few lines:
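Luminescence read after 30 min room-temperature HDAC-Glo incubation measures cellular class I/II HDAC activity. Compounds were applied for 2 hr at 37 C to HCT-116 wild-type cells seeded the day before.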

A short description of assay [12]: Caspase-3/7 induction in CHO-K1 cells by small molecules, qHTS assay (AID 1346980). Further: nearly all actives have a fitted effect of over 15% in size. In outline: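 Wild-type CHO-K1 cells exposed to compounds for 17hr at 37 C, 5% CO2. Caspase-3/7 activity then measured by Caspase-Glo 3/7 luminescence after 30min at room temperature.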
In assay [13] the target is Cytochrome P450 1A2 (Homo sapiens) (UniProt P05177). Nature of the assay: Cytochrome P450 Family 1 Subfamily A Member 2 (CYP1A2) small molecule antagonists: luciferase reporter qHTS assay (AID 1671199). Further: nearly all actives have a fitted effect of over 50% in size. Further: potency means the concentration at half of the fitted maximal effect. On activity change, negative = inhibition: series mostly up to about 120 µM. In a few lines: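 Luminescence from luciferin formed by CYP1A2 from a proluciferin substrate, read 20 min after detection reagent. Compound was pre-incubated 10 min with enzyme-substrate, and reaction started with NADPH regeneration solution for 1 h at room temperature; furafylline control.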

Assay [14] can be described thus: qHTS assay to identify small molecule antagonists of the estrogen related receptor (ERR) signaling pathway - cell viability counter screen (AID 1224818). Further: series mostly up to about 46 µM. In a few lines: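 Cytotoxicity counter screen: fluorescence from CellTiter-Fluor, added after 17.5 h compound exposure at 37 C and read 30 min later. ERR cell line seeded at 2,000 cells/well, preincubated 6 h before dosing.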

Assay [15] is described as follows: qHTS assay to identify small molecule antagonists of the estrogen related receptor (ERR) signaling pathway (AID 1224819; further: series mostly up to about 46 µM; nearly all actives have a fitted effect of over 50% in size). In a few lines: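 LOPAC library screened for antagonism as reduced One-Glo luminescence in ERR reporter cells (2,000/well). Compounds were added after 6 h pre-incubation and left 18 h at 37C; reading followed a 30 min room-temperature reagent step.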

Assay [16] in a line: qHTS assay to identify small molecule agonists of the estrogen related receptor (ERR) signaling pathway (AID 1224820). In outline: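 After 6 h plating (2,000 cells/well) and 18 h compound treatment at 37 C, ERR cells were lysed with One-Glo and luminescence read after 30 min at room temperature.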
Assay [17] has as its system estrogen-related receptor alpha (ERRalpha) with PGC-1alpha coactivator, human. Nature of the assay: qHTS assay to identify small molecule antagonists of the estrogen related receptor signaling pathway with the pleiotropic PPARgamma coactivator (PGC) (AID 1224821; calls by dose curve). In outline:
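Luminescence from One-Glo luciferase reagent (30 min, room temperature) measured after 18 h compound treatment at 37 °C. Cells carry the PGC/ERR reporter and were seeded 6 h prior to dosing.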

Assay [18] in a line: qHTS assay to identify small molecule antagonists of the estrogen related receptor signaling pathway with the pleiotropic PPARgamma coactivator (PGC) cell viability counter screen (AID 1224822; further: series mostly up to about 46 µM). In a few lines: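 Viability counter-screen read by fluorescence intensity after 30 min with CellTiter-Fluor at 37 C; PGC/ERR reporter cells were exposed to compounds for 17.5 h at 37 C following a 6 h preincubation.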

A short description of assay [19]: qHTS assay to identify small molecule agonists of the estrogen related receptor signaling pathway with the pleiotropic PPARgamma coactivator (PGC) (AID 1224823). In a few lines: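 Luminescence from One-Glo reagent (30 min, room temperature) was read after 18 h compound treatment at 37 C of PGC/ERR cells plated 6 h beforehand; compounds delivered in DMSO by pin tool.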
On the % scale 0 is the no-effect control and ±100 the full control effect.

Chain of Cytochrome P450 1A2 (Homo sapiens) (P05177 whole entry, looked up): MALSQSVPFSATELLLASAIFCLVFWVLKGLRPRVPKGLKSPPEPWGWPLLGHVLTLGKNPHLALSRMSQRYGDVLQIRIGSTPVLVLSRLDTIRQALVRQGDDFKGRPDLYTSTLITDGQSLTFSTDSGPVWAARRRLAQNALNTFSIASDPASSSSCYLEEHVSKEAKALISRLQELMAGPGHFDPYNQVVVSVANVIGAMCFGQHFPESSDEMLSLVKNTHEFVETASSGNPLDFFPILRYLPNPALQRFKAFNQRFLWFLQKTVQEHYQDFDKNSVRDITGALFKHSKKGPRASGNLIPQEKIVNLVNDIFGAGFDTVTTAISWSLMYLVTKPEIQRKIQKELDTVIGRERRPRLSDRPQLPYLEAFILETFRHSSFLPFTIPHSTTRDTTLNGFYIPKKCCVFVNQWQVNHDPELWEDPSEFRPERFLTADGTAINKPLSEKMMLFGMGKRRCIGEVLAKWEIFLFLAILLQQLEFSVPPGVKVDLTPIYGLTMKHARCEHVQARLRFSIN
Chain of Acetylcholinesterase (Homo sapiens) (P22303 whole entry, looked up): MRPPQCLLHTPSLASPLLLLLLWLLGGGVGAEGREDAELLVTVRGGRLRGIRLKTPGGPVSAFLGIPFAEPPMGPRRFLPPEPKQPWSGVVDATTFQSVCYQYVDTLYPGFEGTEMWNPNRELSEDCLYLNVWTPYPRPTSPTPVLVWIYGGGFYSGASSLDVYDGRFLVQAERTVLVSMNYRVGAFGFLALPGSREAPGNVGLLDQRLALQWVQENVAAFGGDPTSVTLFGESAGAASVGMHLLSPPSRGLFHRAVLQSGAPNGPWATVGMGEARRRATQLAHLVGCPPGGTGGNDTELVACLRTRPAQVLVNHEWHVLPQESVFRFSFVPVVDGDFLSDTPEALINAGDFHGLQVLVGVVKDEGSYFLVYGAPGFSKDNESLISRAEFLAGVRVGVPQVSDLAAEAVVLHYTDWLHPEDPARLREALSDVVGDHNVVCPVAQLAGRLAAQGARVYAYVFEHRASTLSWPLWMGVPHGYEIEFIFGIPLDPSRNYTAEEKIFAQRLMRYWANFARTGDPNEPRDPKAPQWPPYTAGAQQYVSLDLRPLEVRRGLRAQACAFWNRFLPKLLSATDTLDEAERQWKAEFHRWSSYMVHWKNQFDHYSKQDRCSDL
Chain of Aryl hydrocarbon receptor (Homo sapiens) (P35869 whole entry, looked up): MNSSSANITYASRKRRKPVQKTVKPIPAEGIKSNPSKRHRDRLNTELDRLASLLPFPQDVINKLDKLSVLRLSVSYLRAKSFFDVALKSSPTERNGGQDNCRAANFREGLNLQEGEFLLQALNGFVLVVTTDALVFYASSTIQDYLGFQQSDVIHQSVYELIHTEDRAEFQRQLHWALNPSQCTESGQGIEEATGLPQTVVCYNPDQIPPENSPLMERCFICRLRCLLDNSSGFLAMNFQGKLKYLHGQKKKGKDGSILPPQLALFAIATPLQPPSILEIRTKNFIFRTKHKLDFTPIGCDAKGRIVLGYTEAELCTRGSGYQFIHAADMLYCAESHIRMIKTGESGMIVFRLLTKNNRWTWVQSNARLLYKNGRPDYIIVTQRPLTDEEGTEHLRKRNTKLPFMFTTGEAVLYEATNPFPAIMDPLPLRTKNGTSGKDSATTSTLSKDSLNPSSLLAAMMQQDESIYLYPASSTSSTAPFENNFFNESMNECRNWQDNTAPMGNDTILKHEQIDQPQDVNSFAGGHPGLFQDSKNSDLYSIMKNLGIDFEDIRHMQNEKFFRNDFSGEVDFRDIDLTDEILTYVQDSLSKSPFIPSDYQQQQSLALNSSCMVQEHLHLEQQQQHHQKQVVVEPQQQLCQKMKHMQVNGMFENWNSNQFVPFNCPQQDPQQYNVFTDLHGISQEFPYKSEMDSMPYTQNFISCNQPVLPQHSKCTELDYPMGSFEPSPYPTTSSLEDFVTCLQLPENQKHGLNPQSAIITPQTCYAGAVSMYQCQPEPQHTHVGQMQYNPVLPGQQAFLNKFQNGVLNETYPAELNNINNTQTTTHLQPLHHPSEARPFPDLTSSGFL
Chain of Aromatase (Homo sapiens) (P11511 whole entry, looked up): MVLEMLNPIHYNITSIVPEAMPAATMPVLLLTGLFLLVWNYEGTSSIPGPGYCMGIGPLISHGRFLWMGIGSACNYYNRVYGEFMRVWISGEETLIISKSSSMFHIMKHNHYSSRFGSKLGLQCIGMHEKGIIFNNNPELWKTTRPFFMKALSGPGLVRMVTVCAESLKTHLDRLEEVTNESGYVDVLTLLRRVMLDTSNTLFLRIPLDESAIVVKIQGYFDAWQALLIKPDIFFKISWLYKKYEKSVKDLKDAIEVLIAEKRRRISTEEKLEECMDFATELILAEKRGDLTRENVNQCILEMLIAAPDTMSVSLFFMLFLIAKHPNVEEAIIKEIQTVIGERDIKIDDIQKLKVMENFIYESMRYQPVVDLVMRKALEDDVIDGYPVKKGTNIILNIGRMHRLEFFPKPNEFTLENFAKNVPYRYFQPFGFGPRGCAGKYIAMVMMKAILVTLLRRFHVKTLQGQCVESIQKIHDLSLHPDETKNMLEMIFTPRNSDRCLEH

As for `COCCOC(=O)c1ccccc1C(=O)OCCOC`, the Potency entry (in the assay with Aromatase (Homo sapiens); in assay [1]; in [2]; in [3]; in assay [4]; in [5]) was “inactive” each time. The Potency entry in [6] is “inactive”.

Take `Nc1ccc(Cl)cc1[N+](=O)[O-]`: the Potency entry (in the assay with Aromatase (Homo sapiens); in assay [7]; in assay [3]; in [4]; in assay [5]; in assay [6]) was “inactive” throughout.

As for `Cc1ccc(N(SC(F)(Cl)Cl)S(=O)(=O)N(C)C)cc1`, the Potency with Aromatase (Homo sapiens) was 3.86 µM (active); in assay [6], 71 µM (active); in [13], 22.4 µM (active). Besides, the Potency entry in [1], in [7], in assay [8], in assay [9], in [10] and in [2] was “inactive” each time. In addition, the Potency result in assay [3] is “inactive”. The outcome in [11] and in [12] was inactive.

For the molecule `COc1cc(OC)c(OC)cc1C=O`, the Potency is 44.4 µM (active) with Aromatase (Homo sapiens) and 11 µM (active) in [13]. Also, the Potency result in [14], in assay [15], in [16], in [17], in assay [18] and in assay [19] was “inactive” each time. The Potency entry in assay [8], in assay [9], in assay [2], in assay [3], in [4] and in assay [5] was “inactive” each time. For the same molecule, the Potency result in assay [6] is “inactive”. Besides, the outcome in assay [11] and in [12] was inactive.

With `O=C(c1ccccc1)C(Cl)Cl`, the Potency result in [7], in assay [8], in [9], in assay [10], in assay [2] and in assay [3] was “inactive” in each case. The Potency result in assay [4], in assay [5] and in assay [6] was “inactive” in each case. Also, the outcome in [11] and in [12] was inactive. The Potency in [13] was 31.7 µM (active).

For the molecule `CNC(=O)Oc1cc(C)c(SC)c(C)c1`, the Potency was 63.5 µM (active) in assay [7]; 3.17 µM (active) in [3]; 3.56 µM (active) in [4]; 1.59 µM (active) in [5]; 22.4 µM (active) in [6]; 6.33 µM (active) in assay [13]. In addition, the Potency entry in assay [9], in assay [10] and in [2] was “inactive” in each case. Further, the result in assay [11] and in [12] was inactive.

As for `Brc1c2ccccc2c(Br)c2ccccc12`, the figures for the activity, negative = inhibition (in the assay with Aromatase (Homo sapiens); in [3]) were 2.07% [at 8.47 µM] and 0.841% [at 10.5 µM], respectively. In addition, the activation in assay [1] was -3.68% [at 8.47 µM]. In [7], the activation (H2AX phosphorylation) was -2.5% [at 14 µM]. The activity change, negative = inhibition in [4] was 0.273% [at 10.5 µM]; in assay [5], 6.02% [at 10.5 µM]; in [6], 1.07% [at 10.5 µM].

As to `c1ccc2c(c1)Sc1ccccc1N2CC1CN2CCC1CC2` (configuration not stated), the Potency result in [1], in assay [8], in assay [9], in assay [10], in assay [3] and in assay [4] was “inactive” each time. The Potency entry in assay [5], in assay [6] and in [13] was “inactive” throughout. Moreover, the outcome in assay [11] and in [12] was inactive.

With `Cc1ccc2nc3sc(=O)sc3nc2c1`, in [7], the activation (H2AX phosphorylation) was -0.108% [at 31.6 µM]. The cytotoxicity was -0.433% [at 15.8 µM] in assay [8] and 0.753% [at 15.8 µM] in [9]. In [10], the activity change, negative = cytotoxicity was 1.06% [at 19 µM]. Besides, the activity change, negative = inhibition in assay [11] is -12.7% [at 19 µM]; in assay [4], 0% [at 23.6 µM]; in assay [5] it was 1.71% [at 23.8 µM]; in assay [6], -0.324% [at 23.6 µM]. Further, the caspase activation in [2] is 0.305% [at 19 µM]. Besides, the caspase-3/7 activation in [12] is -0.994% [at 19 µM]. In addition, the activity, negative = inhibition in [3] was -0.0538% [at 23.6 µM]. Moreover, the Potency in [13] is 13.5 µM (active).

For the molecule `C[C@]12CC[C@@H](O)C[C@@H]1CC[C@@H]1[C@@H]2CC[C@]2(C)C(=O)CC[C@@H]12`, the Potency result in [7], in [8], in assay [9], in assay [10] and in assay [2] was “inactive” in each case. Besides, the molecule was called inactive in [11] and in [12].

The record behind these values is PubChem BioAssay (Tox21).
